Reference: PMC7826789 (International Journal of Molecular Sciences, 2021)

system: INSRR; settings: Compound Concentration (nM):1000
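Note: KINOMEscan scanMAX binding as percent activity remaining versus control; lower means stronger binding.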

In order of falling “Percent Control” value:
1. COc1ccc2c(-c3ccnc(Nc4cccc(OC(F)(F)F)c4)n3)cnn2n1 [GW810372X]  100%
2. CCS(=O)(=O)c1ccc(OC)c(Nc2ncc(-c3cccc(OC)c3)o2)c1 [GW580509X]  100%
3. CC1=C(C(=O)Nc2ccc3[nH]ncc3c2)C(c2ccc3ccccc3c2)CC(=O)N1 (centres unmarked) [GSK270822A]  100%
4. COc1cccc(-c2c[nH]c3c(N/N=C/c4ccncc4)ncnc23)c1 [GW814408X]  100%
5. Cl.O=C(Nc1ccc(Oc2ccc3[nH]c(NC(=O)c4ccco4)nc3c2)cc1)Nc1cc(C(F)(F)F)ccc1F [GW683134A]  100%
6. COC(=O)Nc1nc2ccc(Oc3ccc(NC(=O)Nc4cc(C(F)(F)F)ccc4F)cc3)cc2s1.Cl [GW693917A]  100%
7. COc1cc2ncn(-c3cc(O[C@H](C)c4ccccc4Cl)c(C(N)=O)s3)c2cc1OC [GSK237701A]  100%
8. Cl.c1ccc(Cc2nc3ccc(Nc4ncnc5ccccc45)cc3[nH]2)cc1 [GR269666A]  100%
9. NS(=O)(=O)c1ccc(N/N=C2\C(=O)Nc3ccc(C(=O)NCCc4c[nH]cn4)cc32)cc1 [GW300660X]  100%
10. COc1cc(C)c(N(C)C(=O)CN(C)C)cc1Nc1nc(Nc2cccc(F)c2C(N)=O)c2cc[nH]c2n1 [GSK2219385]  2.9%
11. COc1cc(N2CCN(C(C)C)CC2)ccc1Nc1nc(Nc2ccc(F)cc2C(=O)NC[C@@H](O)CO)c2cc[nH]c2n1 [GSK1392956A]  1.4%
